CRFR2-BP ag = agonists of CRF-BP/CRF-R2 complex, primary screen, cell-based, HEK293, calcium dye fluorescence, uHTS. CRF-binding protein / CRF receptor 2 complex (human). calcium dye fluorescence (FLIPR); percent of saturating CRF peptide response. activation, % at 13.2 µM. 0.46% of 350,000 active. AID 588473, 2011;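 active = activation of at least 50%, plus an integration ratio under a set limit after plate pattern correction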;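 note: plate controls were neutral control wells without compound for no effect and CRF at EC100 for full effect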
ANO1 activ = TMEM16A chloride channel activators or potentiators, primary screen, cell-based, HTS; B-score at 10 µM; Anoctamin-1 (Mus musculus), Q8BHY3; AID 623877, 2012; HEK293 TMEM16A/YFP-H148Q/I152L, iodide quench fluorescence; stronger effect = lower value; 0.3% of 340,000 active;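 active = fluorescence-ratio B-score plate-corrected deviation score at least 3 library SD below zero, with starting fluorescence score within 5 deviations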;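 note: channel opened by trigger with iodide after compound preincubation; score built on the fluorescence ratio of max minus min over baseline; more negative score means more quench and so TMEM16A activation or potentiation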
Cardiac RTF inh = cardiac RTF calcium sensitivity inhibitors, primary screen, biochemical, IANBD-TnC fluorescence, EC70 calcium; Troponin I, cardiac muscle (Homo sapiens) + Troponin T, cardiac muscle (Homo sapiens) + …; IANBD-labeled cardiac RTF, Ca2+ fluorescence; inhibition, % at 7.15 µM; 0.12% of 340,000 active; AID 493244, 2011;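 active = inhibition above the mean inhibition of all tested compounds plus 3 SD, cut at about 17% in these data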;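 note: assay run at fixed EC70 calcium of 1.6 mM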
RTF Ca sens act = cardiac RTF calcium sensitivity activators, primary screen, biochemical, IANBD-TnC fluorescence, EC20 calcium; Troponin I, cardiac muscle (Homo sapiens) + Troponin T, cardiac muscle (Homo sapiens) + …; IANBD-labeled TnC RTF fluorescence at EC20 calcium; 0% EC20 calcium, 100% full calcium; activation, % at 7.2 µM; 0.24% of 340,000 active;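 active = activation above the mean over all tested compounds plus 3 SD, cut at about 30% in these data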;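 note: rise in fluorescence read as greater calcium sensitivity of cardiac thin filaments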
ANO1 block = TMEM16A chloride channel inhibitors, primary screen, cell-based, HTS; 1.2% of 310,000 active; normalized B-score (activity score, 25-100; higher = stronger inhibition) at 10 µM; Anoctamin-1 (Mus musculus), Q8BHY3; AID 588511, 2011; HEK293 TMEM16A/YFP iodide influx fluorescence, ionomycin;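 active = ratio plate-corrected score three or more library SD toward inhibition, starting fluorescence score within five deviations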;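 note: score derived from kinetic fluorescence span divided by baseline fluorescence per well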
CRFBP-R2 block = antagonists of CRF-BP/CRF-R2 complex, primary screen, cell-based, HEK293, calcium dye fluorescence, uHTS | inhibition, % at 11.8 µM | CRF-induced calcium fluorescence | 0.59% of 350,000 active;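 active = inhibition of the ligand-induced calcium signal above about 50% at the single tested concentration, limit read from the data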
Active calls of the source: *. Only some compounds are listed: those with a hit (about 2.4% of all), similar ones and a draw of the others.

What do the screens show for `COc1ccc(N=C2S/C(=C\c3ccc(N4CCOCC4)o3)C(=O)N2CCc2c[nH]c3ccccc23)cc1`?
ANO1 activ: inactive; Cardiac RTF inh: -28; RTF Ca sens act: 32*; ANO1 block: inactive

What do the screens show for `O=C(CN1C2=NCCCN2c2ccccc21)c1ccc(Cl)cc1Cl`?
CRFR2-BP ag: -1; ANO1 activ: inactive; Cardiac RTF inh: -9; RTF Ca sens act: -1; ANO1 block: inactive; CRFBP-R2 block: -30

How did CN(C)CCCN1C(=O)c2cccc3c(Br)ccc(c23)C1=O do in these assays?
CRFR2-BP ag: 5; ANO1 activ: inactive; Cardiac RTF inh: -18; RTF Ca sens act: 15; ANO1 block: inactive; CRFBP-R2 block: -20

What do the screens show for `Cc1ccc(S(=O)(=O)N2[C@@H](c3ccc(Cl)cc3)C(C(=O)O)=CC[C@H]2c2ccc(Cl)c(Cl)c2)cc1`?
CRFR2-BP ag: 0; ANO1 activ: inactive; Cardiac RTF inh: -2; RTF Ca sens act: -4; ANO1 block: 100*; CRFBP-R2 block: 14

What do the screens show for `COc1ccc(C(Nc2cccc([N+](=O)[O-])c2)P(=O)(OC(C)C)OC(C)C)cc1` (stereo not drawn)?
CRFR2-BP ag: 1; ANO1 activ: inactive; Cardiac RTF inh: -6; RTF Ca sens act: 5; ANO1 block: inactive; CRFBP-R2 block: -9

What do the screens show for `CCCCOc1ccc(S(=O)(=O)n2c(C)nc3ccccc32)cc1`?
CRFR2-BP ag: -1; ANO1 activ: inactive; Cardiac RTF inh: 4; RTF Ca sens act: -1; ANO1 block: 25*; CRFBP-R2 block: -5

What do the screens show for `COC(=O)c1ccc(CSc2nc3c(c(=O)n2-c2ccc(Br)cc2)SCC3)o1`?
CRFR2-BP ag: -1; ANO1 activ: inactive; Cardiac RTF inh: 0; RTF Ca sens act: 0; ANO1 block: inactive; CRFBP-R2 block: 61*

What do the screens show for `CCCCn1c(N)c(N(CC)C(=O)Cc2ccc(S(=O)(=O)N3CCOCC3)s2)c(=O)[nH]c1=O`?
CRFR2-BP ag: 4; ANO1 activ: inactive; Cardiac RTF inh: -8; RTF Ca sens act: -3; ANO1 block: inactive; CRFBP-R2 block: 5

How did CCN1C[C@@H]2[C@@H]3C(=O)N(Cc4ccccc4)C(=O)[C@@H]3[C@](Cc3ccccc3)(C1=O)N2C(=O)c1ccc(Cl)cc1 do in these assays?
CRFR2-BP ag: 1; ANO1 activ: inactive; Cardiac RTF inh: -15; RTF Ca sens act: -7; CRFBP-R2 block: 0

How did COc1ccc(/C=C2/C(=O)N(c3ccccc3)N=C2C)cc1OC do in these assays?
CRFR2-BP ag: -2; ANO1 activ: inactive; Cardiac RTF inh: -10; RTF Ca sens act: 1; ANO1 block: inactive; CRFBP-R2 block: 15

What do the screens show for `CC1=NOC(=O)/C1=C\c1ccc(-c2ccc(Br)cc2)o1`?
CRFR2-BP ag: 69*; ANO1 activ: inactive; Cardiac RTF inh: -6; RTF Ca sens act: 4; CRFBP-R2 block: -27

What do the screens show for `CSc1ccc(CN(C)C(=O)c2cc(S(=O)(=O)NCc3ccccc3)ccc2C)cc1`?
CRFR2-BP ag: 3; ANO1 activ: inactive; Cardiac RTF inh: -6; RTF Ca sens act: -4; ANO1 block: inactive; CRFBP-R2 block: -5

Results for CCCCc1ccc(C2C(C#N)=C(N)SC(N)=C2C#N)s1 ?
ANO1 block: 100*

How did COc1ccc(C2=NS(=O)(=O)N(C)C(C(=O)NCc3ccccc3)=C2)cc1OC do in these assays?
CRFR2-BP ag: -1; ANO1 activ: inactive; Cardiac RTF inh: -1; RTF Ca sens act: 1; ANO1 block: inactive; CRFBP-R2 block: -8

How did NC(=S)N/N=C/c1c[nH]c2ccc(OCc3ccccc3)cc12 do in these assays?
CRFR2-BP ag: -1; ANO1 activ: inactive; Cardiac RTF inh: 4; RTF Ca sens act: -7; ANO1 block: 25*; CRFBP-R2 block: -5

How did O=C(c1ccc2c(c1)OCO2)C1CCCN(Cc2cccc(C(F)(F)F)c2)C1 (stereo not drawn) do in these assays?
CRFR2-BP ag: 0; ANO1 activ: inactive; Cardiac RTF inh: -6; RTF Ca sens act: -2; ANO1 block: inactive; CRFBP-R2 block: 5
